Our source for the Potency and outcome values is PubChem BioAssay (Tox21).

Test [1] is described as follows: qHTS assay to identify small molecule antagonists of the thyroid receptor (TR) signaling pathway - cell viability counter screen (AID 743064). Also: nearly all actives have a fitted effect of over 50% in size. The gist of the method: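 Viability of T3-stimulated (1 nM final) GH3.TRE-Luc cells is measured by CellTiter-Fluor fluorescence after 23.5 h compound exposure at 37 °C plus 30 min reagent incubation.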
On the technique in general: Quantitative high-throughput screening tests each substance at several concentrations.

Test [2] can be described thus: qHTS assay to identify small molecule antagonists of the thyroid receptor (TR) signaling pathway (AID 743065). Also: nearly all actives have a fitted effect of over 55% in size. Also: potency is read from the fitted curve at half-maximal effect. The essentials:
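GH3.TRE-Luc rat pituitary cells (two TREs driving luciferase) were dosed with compound, then stimulated with 1 nM T3 (final) for 23.5 h at 37 C. ONE-Glo luminescence was the read-out, with CellTiter-Fluor fluorescence as the cytotoxicity counter-screen.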

For test [3], the system named is thyroid hormone receptor (rat, GH3 cells). The test is described as follows: qHTS assay to identify small molecule agonists of the thyroid receptor (TR) signaling pathway (AID 743066; calls by dose curve).
For test [4], the target named is Estrogen receptor (Homo sapiens) (UniProt P03372). As to the kind of experiment: qHTS assay to identify small molecule antagonists of the estrogen receptor alpha (ER-alpha) signaling pathway (AID 743069; active = well fitted curve in the direction sought with a large enough effect in the signal ratio in the repeat runs, not every such curve was filed as active; inconclusive = weak or mixed curves, or effect the other way; inactive = no such curve, though single readings can be large or run the other way; the % refers to the signal ratio; also: potency is read from the fitted curve at half-maximal effect). The gist of the method: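 HEK293 ER-alpha-UAS-bla GripTite cells, held overnight in 2% charcoal-stripped FBS, 5,000 cells/well, preincubated 4 h, then compound plus 17beta-estradiol for 18 h at 37C. Beta-lactamase read by LiveBLAzer B/G FRET substrate, 2 h at room temperature.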

Test [5] is described as follows: qHTS assay to identify small molecule antagonists of the estrogen receptor alpha (ER-alpha) signaling pathway - cell viability counter screen (AID 743074; calls by dose curve;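 also: HEK293 cells carrying ER-alpha-UAS-bla reporter stimulated with 17beta-estradiol; nearly all actives have a fitted effect of over 45% in size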).
Test [6] has as its target Estrogen receptor (Homo sapiens) (UniProt P03372). The test is described as follows: qHTS assay to identify small molecule agonists of the estrogen receptor alpha (ER-alpha) signaling pathway (AID 743075; calls by dose curve; also: potency is read from the fitted curve at half-maximal effect).
For test [7] the target is unchanged. The test is described as follows: qHTS assay to identify small molecule agonists of the estrogen receptor alpha (ER-alpha) signaling pathway using the BG1 cell line (AID 743079). Also: nearly all actives have a fitted effect of over 20% in size. Also: potency is read from the fitted curve at half-maximal effect. The settings on record: BG1Luc4E2 cells, ERE-luciferase agonist, 22 h; activation: at 70.3 µM (top of the series).
The nature of test [8]: qHTS assay to identify small molecule antagonists of the estrogen receptor alpha (ER-alpha) signaling pathway using the BG1 cell line (AID 743080; calls by dose curve;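 also: BG1 cells stimulated with 17beta-estradiol alongside compound; nearly all actives have a fitted effect of over 25% in size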; also: potency is read from the fitted curve at half-maximal effect). The gist of the method: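 After 5 days in phenol-red-free 10% charcoal-stripped FBS medium, BG1-Luc-4E2 cells were seeded, left 24 h at 37 C, co-treated with compounds and 17beta-estradiol for 21.5 h, then assayed for viability and luciferase.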

Test [9] is described as follows: qHTS assay to identify small molecule antagonists of the estrogen receptor alpha (ER-alpha) signaling pathway using the BG1 cell line - cell viability counter screen (AID 743081).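 Also: compound given together with 17beta-estradiol as the ER stimulus; nearly all actives have a fitted effect of over 45% in size.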
Test [10] deals with Aromatase (Homo sapiens) (UniProt P11511). As to the kind of experiment: qHTS assay to identify aromatase inhibitors (AID 743083). Also: nearly all actives have a fitted effect of over 55% in size. Also: potency is read from the fitted curve at half-maximal effect.

Values joined by “and” are separate entries in the source; they are usually repeats but may differ in a detail not shown here. Equal entries are not always repeated. Some compounds were tested as several samples or in several runs, with calls that do not always agree. Active and inactive are the calls of the source. Unless noted, calls follow the shape of the dose curve; as a rule, active = well fitted curve in the direction sought with a large enough effect in the repeat runs; inconclusive = weak or mixed curves; inactive = no such curve, though single readings can be large; an effect the other way counts as inactive or inconclusive.

Aromatase (Homo sapiens), sequence (P11511 whole entry, looked up): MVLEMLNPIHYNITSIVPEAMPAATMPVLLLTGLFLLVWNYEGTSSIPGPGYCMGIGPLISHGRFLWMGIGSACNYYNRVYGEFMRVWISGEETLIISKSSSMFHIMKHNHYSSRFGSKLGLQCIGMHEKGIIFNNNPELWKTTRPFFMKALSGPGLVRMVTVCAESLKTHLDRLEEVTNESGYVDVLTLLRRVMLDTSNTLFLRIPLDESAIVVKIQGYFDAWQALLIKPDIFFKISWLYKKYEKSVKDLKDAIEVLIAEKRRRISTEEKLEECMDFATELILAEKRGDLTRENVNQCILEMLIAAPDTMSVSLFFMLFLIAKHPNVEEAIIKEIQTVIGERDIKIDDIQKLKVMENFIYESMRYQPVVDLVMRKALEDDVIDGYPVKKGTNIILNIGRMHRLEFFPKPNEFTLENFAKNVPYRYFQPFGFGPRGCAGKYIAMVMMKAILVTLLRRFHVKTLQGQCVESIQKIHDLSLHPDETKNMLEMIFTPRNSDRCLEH
Estrogen receptor (Homo sapiens), sequence (P03372 whole entry, looked up): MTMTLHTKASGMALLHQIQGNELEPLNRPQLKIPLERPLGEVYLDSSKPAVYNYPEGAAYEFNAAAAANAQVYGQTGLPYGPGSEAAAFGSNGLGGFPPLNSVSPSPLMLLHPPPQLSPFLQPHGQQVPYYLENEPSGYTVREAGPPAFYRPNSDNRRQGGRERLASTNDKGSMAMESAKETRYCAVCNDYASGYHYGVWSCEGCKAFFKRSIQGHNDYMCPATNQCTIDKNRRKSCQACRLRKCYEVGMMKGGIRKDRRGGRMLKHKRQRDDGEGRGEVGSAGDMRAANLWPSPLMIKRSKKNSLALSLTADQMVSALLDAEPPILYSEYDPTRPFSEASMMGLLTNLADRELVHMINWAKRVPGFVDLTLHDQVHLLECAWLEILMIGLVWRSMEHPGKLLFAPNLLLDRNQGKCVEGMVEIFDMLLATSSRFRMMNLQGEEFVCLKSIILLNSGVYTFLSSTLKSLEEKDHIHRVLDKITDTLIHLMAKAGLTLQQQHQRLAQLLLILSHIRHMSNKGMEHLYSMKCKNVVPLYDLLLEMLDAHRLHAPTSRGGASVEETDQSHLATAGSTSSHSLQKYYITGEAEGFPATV

Consider `CCCC(=O)C(=O)O`, for which the Potency result in [1], in test [2], in [4], in [5], in [6] and in [7] was “inactive” each time. The Potency entry in [8], in test [9] and in test [10] was “inactive” throughout. Also, in test [3], the call was inactive.

On to `CC(C)=CCC/C(C)=C/CC/C(C)=C/CCC(=O)OC/C=C(\C)CCC=C(C)C`, for which the Potency entry in test [1], in test [2], in test [4], in [5], in test [6] and in [7] was “inactive” each time. For the same compound, the Potency entry in test [8], in test [9] and in test [10] was “inactive” each time. For the same compound, the call in test [3] was inactive.

For the compound `C=C(C)CCCC(C)CCO` (centres undefined), the Potency result in test [1], in test [2], in test [4], in [5], in test [6] and in test [7] was “inactive” throughout. Besides, the Potency entry in test [8], in [9] and in test [10] was “inactive” each time. In test [3], the call was inactive.

Take `Nc1ncnc2c1ncn2[C@H]1CC[C@@H](CO)O1`: the Potency entry in [1], in test [2], in test [4], in test [5], in [6] and in [7] was “inactive” throughout. Further, the Potency entry in test [8], in [9] and in [10] was “inactive” in each case. Also, in [3], the result was inactive.

As to `CCC(C)COC(C)=O` (centres undefined), the Potency result in [1], in [2], in test [4], in [5], in test [6] and in test [7] was “inactive” throughout. For the same compound, the Potency entry in [8], in [9] and in test [10] was “inactive” in each case. Moreover, the call in test [3] was inactive.

As to `O=Cc1c2ccccc2c(Cl)c2ccccc12`, the Potency entry in test [1], in test [2], in test [4], in [5], in test [7] and in test [8] was “inactive” each time. Moreover, the Potency result in test [9] and in [10] was “inactive” each time. Besides, the compound was called inactive in test [3]. Besides, the Potency in test [6] was 13.5 µM [inconclusive] (active).

Regarding `C=CC(=O)[O-].C=CC(=O)[O-].[Zn+2]`, the Potency entry in [1], in test [2], in [4], in [5], in [6] and in [7] was “inactive” throughout. In addition, the Potency result in test [8], in test [9] and in test [10] was “inactive” each time. For the same compound, the outcome in [3] was inactive.

On to `CC1(C)S[C@@H]2[C@H](NC(=O)C(c3ccccc3)S(=O)(=O)O)C(=O)N2[C@H]1C(=O)O` (some centres undefined), for which the Potency result in [1], in test [2], in [4], in test [5], in test [6] and in test [7] was “inactive” throughout. The Potency entry in test [8] and in [10] was “inactive” throughout. For the same compound, the result in test [3] was inactive.

With `Cc1cc(C)cc(N)c1`, the Potency entry in test [1], in test [2], in test [4], in test [5], in [6] and in test [7] was “inactive” in each case. Moreover, the Potency result in test [8], in test [9] and in test [10] was “inactive” in each case. The outcome in [3] was inactive.

Consider `O=c1[nH]ncc2ccccc12`, for which the Potency entry in [1], in test [2], in [4], in [5], in test [6] and in test [7] was “inactive” each time. The Potency result in test [8], in test [9] and in test [10] was “inactive” throughout. In addition, the compound was classed as inactive in [3].

In the case of `C1C[C@@H]2[C@H]3CC[C@H](C3)[C@@H]2C1`, the Potency result in test [1], in test [2], in test [4], in [5], in [6] and in test [7] was “inactive” throughout. In addition, the Potency entry in test [8], in test [9] and in test [10] was “inactive” each time. For the same compound, the compound was classed as inactive in test [3].

Take `C=COCC(C)C`: the Potency result in test [1], in test [2], in test [4], in test [5], in test [6] and in test [7] was “inactive” each time. Further, the Potency entry in test [8], in test [9] and in test [10] was “inactive” each time. Moreover, in test [3], the result was inactive.

Consider `C=C(C)C(=O)OCCCCCCCCCCCCC`, for which the Potency entry in [1], in test [2], in [4], in test [5], in test [6] and in test [7] was “inactive” throughout. In addition, the Potency entry in [8], in test [9] and in test [10] was “inactive” each time. Besides, in [3], the result was inactive.

For `Clc1ccc(Nc2nnc(Cc3ccncc3)c3ccccc23)cc1`, the Potency result in [1], in test [5], in test [6], in test [7] and in test [9] was “inactive” in each case. Further, the Potency in [2] is 13.3 µM (active); in [4] it was 26.8 µM [inconclusive] (active) and inactive; in [8], 21.1 µM (active) and 26.6 µM (active); in test [10], 5.31 µM (active) and 13.3 µM (active). The result in [3] was inactive.

As to `O=C(OC(=O)c1ccccc1)c1ccccc1`, the Potency result in test [1], in test [2], in test [4], in test [5], in test [6] and in [7] was “inactive” in each case. Further, the Potency result in test [8], in test [9] and in test [10] was “inactive” each time. For the same compound, the compound was classed as inactive in [3].

Take `C=C1CCC2CC1C2(C)C` (centres undefined): the Potency result in test [1], in [2], in test [4], in test [5], in test [6] and in test [7] was “inactive” each time. Besides, the Potency entry in test [8], in test [9] and in test [10] was “inactive” throughout. The result in test [3] was inactive.

`CN1C(=O)OC(C)(C)C1=O`: the Potency entry in test [1], in test [2], in [4], in test [5], in [6] and in test [7] was “inactive” in each case. The Potency entry in test [8], in test [9] and in [10] was “inactive” in each case. Also, in [3], the compound was classed as inactive.

In the case of `CCC=CC#N`, the Potency entry in test [1], in test [2], in test [4], in test [5], in test [6] and in [7] was “inactive” each time. Besides, the Potency result in [8], in test [9] and in [10] was “inactive” each time. Besides, the outcome in test [3] was inactive.

Take `CCC(C)(C)OC`: the Potency entry in [1], in test [2], in [4], in test [5], in [8] and in [9] was “inactive” in each case. Moreover, the Potency result in test [10] was “inactive”. The compound was classed as inactive in test [3]. Further, the Potency was 54.7 µM [activator] (active) in test [6] and 68.2 µM (active) in [7].

As to `CCN(CC)CCNC(=O)COc1ccc(OC)cc1`, the Potency result in test [1], in test [2], in test [4], in [5], in [6] and in test [8] was “inactive” throughout. The Potency result in [9] and in test [10] was “inactive” each time. Moreover, in [3], the result was inactive. Further, the Potency in [7] is 23.7 µM (active).
